Hit rate of the full screen: of about 220,000 compounds, about 16,000 (7.3%) were called active. Roughly 25% stayed inconclusive and do not appear here. For the sample, actives were picked, then their nearest neighbours and some compounds at random. A number with no mark means an inactive call. Calls follow the shape of the dose curve; as a rule, active = well fitted inhibition curve with a large enough effect (not every such curve was filed as active); inconclusive = small, poorly fitted or top-dose-only effect, or another doubt; inactive = no such curve, though single readings can be large or run the other way.
Target: Aldehyde dehydrogenase 1A1 (Homo sapiens) (UniProt P00352)
Sequence (P00352 whole entry, looked up): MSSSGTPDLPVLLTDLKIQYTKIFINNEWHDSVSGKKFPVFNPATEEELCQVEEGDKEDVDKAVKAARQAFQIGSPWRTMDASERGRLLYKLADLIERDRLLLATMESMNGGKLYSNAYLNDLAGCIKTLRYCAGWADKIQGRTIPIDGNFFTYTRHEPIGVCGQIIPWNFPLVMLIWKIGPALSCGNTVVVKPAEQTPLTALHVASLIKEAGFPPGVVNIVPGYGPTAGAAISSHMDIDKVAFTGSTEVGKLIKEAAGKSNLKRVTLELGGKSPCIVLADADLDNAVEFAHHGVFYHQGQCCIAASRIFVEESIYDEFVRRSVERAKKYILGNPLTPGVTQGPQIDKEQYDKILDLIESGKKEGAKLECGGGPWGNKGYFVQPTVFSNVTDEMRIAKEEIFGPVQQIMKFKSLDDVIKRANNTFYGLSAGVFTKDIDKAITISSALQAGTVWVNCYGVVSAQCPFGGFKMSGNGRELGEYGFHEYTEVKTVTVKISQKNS
Assay: qHTS Assay for Inhibitors of Aldehyde Dehydrogenase 1 (ALDH1A1);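 as to activity, negative = inhibition: plate controls were no enzyme wells and a reference inhibitor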
Details: Purified ALDH1A1, NADH fluorescence, propionaldehyde substrate; series mostly up to 75.3 µM; activity, negative = inhibition: at the top concentration
Potency is read from the fitted curve at half-maximal effect.

SMILES	activity, negative = inhibition	Potency
CC1CCCCC1NC(=O)C1CCCN1S(=O)(=O)c1cccc2nsnc12 (stereo not given)	0.711%	–
COc1cccc(-n2c(Cc3cc(=O)[nH]c(=O)[nH]3)nnc2SCC(=O)Nc2ccccc2)c1	-2.15%	–
CC1(C)C(c2cccs2)=[N+]([O-])C2(CCCCC2=O)N1O (stereo not given)	–	22.4 µM (active)
CCCCOc1ccc(C(=O)NCc2ccco2)cc1	6.18%	–
CCn1c(Cc2ccccc2)nnc1SCC(=O)Nc1ccccc1	3.56%	–
O=C(O)CC1S/C(=N\N=C/c2ccccc2O)N(c2ccc(O)cc2)C1=O (stereo not given)	-16.7%	–
CC(C)OCCCNc1nc2c(c(=O)n(Cc3ccccc3F)c(=O)n2C)n1C	2.22%	–
COC1(C2=NCCN2)COc2ccccc2O1 (stereo not given)	0.458%	–
COc1ccc(N2CCN(C(C)=C3C(=O)c4ccccc4C3=O)CC2)cc1	2.48%	–
O=C(Nc1cccc2ncccc12)c1ccc(-c2ccc(Cl)cc2Cl)o1	12.5%	–
Cc1cnc(C(=O)OCC(=O)NCCCc2ccccc2)cn1	-3.78%	–
Cc1ccc(C2C3=C(Nc4[nH]n(-c5ccccc5)c(=O)c42)c2ccccc2C3=O)cc1 (stereo not given)	–	11.2 µM (active)
COc1ccc(-n2nc3c(c2NC(=O)c2ccc(N4C(=O)CCC4=O)cc2)CSC3)cc1	-1.08%	–
Cc1ccc(SCc2cc(=O)[nH]c(N3CCCCC3)n2)cc1	3.1%	–
Cc1nn(CCOc2ccc(Br)cc2)c(C)c1[N+](=O)[O-]	7.31%	–
FC(F)(F)c1cc(-c2ccco2)nc(N2CCOCC2)n1	0.194%	–
Cc1cc(C)nc(NC(=O)/C=C/c2ccc(Cl)cc2)n1	-2.35%	–
CC(C)(C)n1nc2c(c1NC(=O)c1cc3ccccc3o1)CSC2	9.75%	–
COc1ccccc1N1CCN(CCCCOc2ccc(F)cc2)CC1	–	25.1 µM (active)
COC(=O)CCCC1=CC2=CC(=O)C(C)(OC(=O)c3cccs3)C(=O)C2=CN1c1ccc(CO)cc1 (stereo not given)	3.06% [at 13.5 µM]	–
O=C1N/C(=N\N=C\c2ccco2)SC1Cc1ccc(F)cc1 (stereo not given)	-15.7%	–
Cc1ccc(C(=O)N2CCCC(c3ccccc3)=N2)cc1	-7.82%	–

SMILES	activity, negative = inhibition	Potency
C/C(=N/NC(=O)C1COc2ccccc2O1)c1ccco1 (stereo not given)	6.2%	–
COc1ccc(N=C2SC(C(=O)Nc3ccc(F)cc3)CC(=O)N2C)cc1 (stereo not given)	2.05%	–
COc1ccccc1C1CCN(c2ccc([N+](=O)[O-])cn2)CC1	-3.06%	–
O=[N+]([O-])c1c(NCCO)cc(Sc2nc3ccccc3s2)c2nonc12	–	8.91 µM (active)
Cc1ccccc1OCCC(=O)OCC(=O)NC(C)c1ccccc1 (stereo not given)	4.27%	–
O=C1N(Cc2ccc3c(c2)OCO3)c2ccccc2C1(O)c1c[nH]c2ccccc12 (stereo not given)	–	3.16 µM (active)
Cc1cccc(C2c3[nH]c4ccccc4c3CCN2C(=O)c2cc(-c3cccn3C)n[nH]2)n1 (stereo not given)	-6.8%	–
Cc1cccc(C)c1NC(=O)N1CC=C(n2c(=O)[nH]c3ccccc32)CC1	–	6.31 µM (active)
Cn1c(N)c(C(=O)COC(=O)/C=C/c2ccc(OC(F)F)cc2)c(=O)n(C)c1=O	0.549%	–
CN(C)CCCN(C(=O)COc1ccccc1)c1nc2c(Cl)cccc2s1	2.64%	–
CCC(=O)Nc1cccc(NC(=O)CSc2nnc(-c3ccc(NS(C)(=O)=O)cc3)n2C)c1	5.23%	–
COC(=O)c1cccnc1NC(=S)NC(C)C	1.85%	–
O=C(Nc1ccc(N2CCOCC2)cc1)c1ccc(-c2ccccc2[N+](=O)[O-])o1	-15.3%	–
O=C(COC(=O)CNC(=O)c1ccco1)Nc1ccc(F)cc1	5.83%	–
CCCCCCCC/C=C\CCCCCCCC(=O)NCC(=O)O	4.06%	–
Cc1nn(C)c(C)c1Sc1ccccc1N	10.7%	–
O=c1[nH]n(-c2ccc([N+](=O)[O-])cc2)c(=O)c2ccccc12	0.106%	–
CCOC(=O)C1(Cc2cccc(OC)c2)CCN(Cc2csc(C(C)=O)c2)CC1	-5.22%	–
CCc1ccccc1N1CN(Cc2ccco2)CNC1=S	9.78%	–
COc1ccc([N+](=O)[O-])cc1NC(=O)C(C)OC(=O)C1c2ccccc2Oc2ccccc21 (stereo not given)	4.85%	–
COc1ccc(/C=N/N=C2/C(=O)Nc3ccccc32)cc1O	-10.8%	–
COc1ccc(Nc2ncc(F)c(N3CCOCC3)n2)cc1	4%	–

SMILES	activity, negative = inhibition	Potency
O=C(Nc1cccc(F)c1)N1C2CCC1CC(O)(c1cccnc1)C2 (stereo not given)	2.68%	–
NC(=O)C1(N2CCCCC2)CCN(C(=O)c2ccc(C#Cc3ccccc3)o2)CC1	-13.8%	–
Cc1ccnc(Nc2nc3ccccc3s2)n1	3.21%	–
Cc1ccc(NC(=O)CC(=O)Nc2ccc(C)cc2)cc1	4.23%	–
CC1CCN(Cc2nc(-c3ccc(Cl)cc3)no2)CC1	0.85%	–
Cc1nnc(SCC(=O)N2CCN(c3ccccc3)CC2)n1-c1ccccc1	-10.5%	–
CCOC(=O)N/N=C/c1cccnc1	14.9%	–
O=C(CSCc1c(F)cccc1Cl)NCC1CCCO1 (stereo not given)	2.6%	–
COc1ccc(C(=O)NC(=S)Nc2ccc(Cl)cn2)cc1OC	10%	–
CCOC(=O)N1CCN(C(=O)CN(c2ccc(C)c(C)c2)S(=O)(=O)c2ccccc2)CC1	1.51%	–
CCCCN(C(=O)COc1ccc(NC(C)=O)cc1)C1CCS(=O)(=O)C1 (stereo not given)	1.35%	–
CCOc1ccc(S(=O)(=O)Nc2ccncc2)c(C)c1C	3.06%	–
O=[N+]([O-])c1cc(S(=O)(=O)Nc2cccc(Cl)c2)ccc1N=Nc1c(O)[nH]c2ccccc12	7.9%	–
CCN(C(=O)c1ccc(Br)cc1)c1ccccc1	-4.18%	–
COc1ccc(CC(=O)NC(C)CCc2ccccc2)cc1 (stereo not given)	–	2.51 µM (active)
Cc1ccccc1Nc1nc(N)nc(CSc2ccccc2)n1	0.815%	–
CN1CCN(C2=NCCO2)CC1	4.37%	–
Cc1cc(NC(=O)CSc2nc3cc(Cl)ccc3c(=O)n2Cc2ccco2)no1	-5%	–
COCCN(C(=S)Nc1ccccc1OC)C1CCN(C(C)C)CC1	-1.56%	–
Cc1ccc(S(=O)(=O)CC(=O)Nc2c(C)n(C)n(-c3ccccc3)c2=O)cc1	-4.24%	–
O=C(NC(=S)Nc1ccc2oc(=O)ccc2c1)c1ccc(-c2cccc(Cl)c2Cl)o1	–	11.2 µM (active)
CC(=O)Cc1nsc(NC(=O)c2ccc(Cl)cc2Cl)n1	1.32%	–

SMILES	activity, negative = inhibition	Potency
Cc1ccccc1C(=O)NNC(=O)CN1C(=O)c2ccccc2C1=O	4.91%	–
CC(=O)N1N=C(c2ccccc2)OC1c1cccnc1 (stereo not given)	-7.83%	–
Cc1cc(C)cc(N)c1	–	25.1 µM (active)
CCC1C/C(=C/c2cccs2)C(=O)/C(=C/c2cccs2)C1 (stereo not given)	-1.08%	–
Cc1ccc(NC(=O)c2oc(=O)c3ccccc3c2-c2ccccc2)c(C)c1	-15.4%	–
Fc1ccc(OCc2nn3c(Cn4nnc5ccccc54)nnc3s2)cc1	–	22.4 µM (active)
CC(=O)/C(C)=N/O	4.95%	–
COc1ccc(/C=N/NC(=O)c2ccccc2)cc1OS(=O)(=O)c1ccccc1	–	14.1 µM (active)
CC(C)(C)NC(=O)NCc1ccco1	8.98%	–
O=C(Nc1ccc(S(=O)(=O)N2CCc3ccccc3C2)cc1)c1ccccc1	15.8%	–
COc1c(C(C)C)oc2cc3oc(=O)ccc3cc12	-1.48%	–
CN(CCc1cnn(C)c1)Cc1cn(C)nc1-c1ccccc1F	2.47%	–
Cc1ccc(C(=O)NC(=S)NCCN2CCOCC2)cc1	5.75%	–
CC(=O)c1c(C)[nH]c(C(=O)OCC(=O)NCCC(C)C)c1C	-2.21%	–
OCC1(CCc2ccccc2)CCN(Cc2ccc3nsnc3c2)CC1	–	8.91 µM (active)
Cc1n[nH]c(=S)n1/N=C/c1ccc(Br)o1	5.13%	–
O=C(O)COc1ccc(/C=N/O)cc1Br	-1.14%	–
CCOC(=O)c1ccc(N2C(=O)CC(N3CCC(C(=O)OCC)CC3)C2=O)cc1 (stereo not given)	–	12.6 µM (active)
CNc1ccc([N+](=O)[O-])cc1C(=O)O	13.6%	–
O=C(O)c1cc(Cl)c(Cl)cc1C(=O)Nc1cccc2ncccc12	2.26%	–
COC(=O)CNC(=O)c1ccc(OC2CCN(C(=O)C3CC3)CC2)cc1	0.14%	–
CN(C)c1nc(N)nc(CSc2nnnn2-c2cccc3ccccc23)n1	–	7.94 µM (active)

SMILES	activity, negative = inhibition	Potency
Cc1cccc(N=Nc2c(C)[nH]n(-c3ccccc3)c2=O)c1	0.918%	–
CCCCn1c(N)c(N(CC)C(=O)/C=C/c2ccco2)c(=O)[nH]c1=O	-2.37%	–
OCCC1CN(Cc2cccn2-c2nccs2)CCN1CCc1ccccc1 (stereo not given)	11.6%	–
CC1CC(NC(=O)/C(C#N)=C/c2ccc[nH]2)CC(C)(C)C1 (stereo not given)	8.63%	–
Cc1cc(C)c(C2C3=C(Nc4c2c(C)nn4-c2ccccn2)c2ccccc2C3=O)c(C)c1 (stereo not given)	-2.06%	–
O=C(O)C1CCN(C(=O)c2cc(F)cc3c2OCOC3)CC1	-4.59%	–
COc1ccccc1N1CCN(Cc2ccc(OC)c3ccccc23)CC1	-4.71%	–
CC(NC(=O)COC(=O)c1cc(=O)[nH]c2ccccc12)c1ccccc1 (stereo not given)	-9.17%	–
CCOc1ccc(/C=C(/NC(=O)c2ccccc2)C(=O)NCCC(=O)O)cc1	3.16%	–
Cc1nn(CCOc2ccccc2)c(=O)n1-c1ccccc1F	-4.02%	–
CCN1CCN(C(=O)c2ccc(CN(c3ccc(C)c(C)c3)S(C)(=O)=O)cc2)CC1	-0.172%	–
Cc1ccccc1CN1CCN(C(=O)c2cccc(F)c2)CC1	–	15.8 µM (active)
Cc1ccc(S(=O)(=O)NCCc2nnc3ccc(SCc4cccnc4)nn23)cc1	-5.59%	–
c1ccc2c(C[n+]3csc4ccccc43)cccc2c1	–	10 µM (active)
Cc1ccc(NC(=O)c2csc3c2CCCC3)cc1	–	20 µM (active)
C/C(N)=C(/C#N)C(=O)COC(=O)C1CCN(C(=O)c2ccc(Cl)cc2)CC1	6.17%	–
CN(Cc1cc2cc(F)ccc2[nH]1)Cc1nc(-c2cnccn2)no1	-3.79%	–
O=C(Cc1ccc(Br)cc1)N1CCN(c2ccccn2)CC1	3.87%	–
COc1ccc(-c2nc3c(c4c2C[C@H](c2ccccc2)OC4)CN(S(=O)(=O)c2c(C)noc2C)CC3)c(C)c1	–	0.447 µM (active)
CCn1cc(-c2cc(C(=O)O)on2)c(C)n1	1.42%	–
O=C(CCn1ccc([N+](=O)[O-])n1)Nc1nccs1	1.26%	–
Cc1ccnc(NS(=O)(=O)c2ccc(NC(=O)c3ccc(S(=O)(=O)N(C)C)cc3)cc2)n1	-8.71%	–

From PubChem BioAssay AID1030 (National Center for Advancing Translational Sciences (NCATS), 2008)
